Screens deposited in PubChem BioAssay by National Center for Advancing Translational Sciences (NCATS).
ELG1 DNA repair: inhibitors of ELG1-dependent DNA repair in HEK293T cells; Potency, µM (series often up to 46.1 µM), inactives show at the top dose activity change, negative = inhibition, hits mostly inhibitors; AID 504467; HEK293T ELG1-luciferase reporter, luminescence, 16 h; DNA damage induced by 5-fluorouridine; 330,000 compounds, 2.3% hits; further: potency means the concentration at half of the fitted maximal effect; nearly all actives have a fitted effect of over 55% in size
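Luminescence from the luciferase reporter, measured 30 min after ONE-Glo reagent at room temperature, was the read-out. Beforehand, 2,000 cells per well were exposed for 16 hr at 37 °C to 5-fluorouridine together with compound or vehicle.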
DT40 TDP1 no CPT: qHTS for Inhibitors of human tyrosyl-DNA phosphodiesterase 1 (TDP1): qHTS in cells in absence of CPT | DT40 Tdp1-/- hTDP1 cells, no CPT, ATP luminescence, 48 h | Potency, µM (series often up to 46.2 µM), without a hit: top-dose activity change, negative = growth inhibition, most hits filed as inhibitors | 420,000 compounds, 15% hits | AID 686978, 2013; further: potency means the concentration at half of the fitted maximal effect; nearly all actives have a fitted effect of over 55% in size
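Growth of hTDP1-complemented DT40 Tdp1-knockout cells is measured by ATP luminescence after at least 48 hr compound exposure at 37 °C, with DMSO substituting for the 20 nM CPT used in the parallel screen.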
HT1080NT lethal: kills 2HG-producing HT-1080-NT fibrosarcoma cells. HT-1080-NT fibrosarcoma viability, CellTiter-Glo ATP luminescence, 48 h. Potency, µM (titrated, usually from 46.1 µM), for the others: at the top dose activity, negative = less viability, usual class: cytotoxic. 360,000 compounds, 1.6% hits. AID 686970;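 further: NT is the 2HG producing partner of a matched IDH1 knockdown line; potency means the concentration at half of the fitted maximal effect; 0% = DMSO-treated cells and -100% = media-only wells without cells; nearly all actives have a fitted effect of over 55% in size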
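Toxicity toward the 2HG-producing NT line was scored as %Activity, normalised to DMSO and no-cell wells, from CellTiter-Glo luminescence after 48 hours' treatment.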
HT1080 IDH1KD tx: kills HT-1080 cells with IDH1 knockdown; HT-1080 IDH1 knockdown viability, ATP luminescence, 48 h; Potency, µM (series often up to 46.1 µM), for inactives: at the highest dose activity, negative = toxicity, hits mostly cytotoxic; 360,000 compounds, 2% hits; AID 686971;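 further: potency means the concentration at half of the fitted maximal effect; 0% = DMSO wells and -100% = cell-free medium wells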
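Cytotoxicity counter-line: IDH1KD HT-1080, 48 h, CellTiter-Glo. Curves classed by r2, magnitude and activity.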
IL1B secr inh: blocks inflammasome-driven IL-1 beta release; activity change, % at 57.5 µM; 360,000 compounds, 4.7% hits; AID 743279; THP-1 LPS/ATP IL-1B secretion, AlphaLISA, 16 h; hits give low values; in the data active means activity change below about -50%; inconclusive means mostly about -30% to -49%
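THP-1 cells pretreated 1 hr with compounds (up to 57.5 uM final), then stimulated with LPS (250 ng/mL final) plus ATP (1.25 mM final); secreted IL-1B measured by AlphaLISA after 16 hr, decreased signal indicating inhibition.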
TDP1 cell CPT: DT40-hTDP1 cell growth loss with CPT; chicken DT40 Tdp1-/-;hTDP1 cells + 20 nM CPT, ATP luminescence, 48 h; 420,000 compounds, 12% hits; Potency, µM (highest dose often 46.2 µM), for the others: top-dose activity change, negative = growth inhibition, actives largely listed as inhibitors; further: potency means the concentration at half of the fitted maximal effect; nearly all actives have a fitted effect of over 55% in size
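Cell growth measured by CellTiter-Glo luminescence after a minimum 48 h, 37 C compound exposure with 20 nM CPT in Tdp1-knockout DT40 cells stably expressing hTDP1, seeded 400/well; qHTS titration format.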
Starred values were filed as active, the others as inactive; ? = inconclusive; / = no result given; [ ] = another dose, or the depositor's remark. Rows were chosen to be rich in hits. Some 19% of all compounds tested hit in one or more screens of this group. Unless noted, the call rests on the fitted dose curve; in most records, active means well fitted curve in the direction sought with a large enough effect; inconclusive means small, poorly fitted or top-dose-only effect, or another doubt; inactive means no such curve, though single readings can be large; an effect the other way counts as inactive or inconclusive. Unless noted, on the % scale 0 is the no-effect control and ±100 the full control effect.

SMILES	ELG1 DNA repair	DT40 TDP1 no CPT	HT1080NT lethal	HT1080 IDH1KD tx	IL1B secr inh	TDP1 cell CPT
CCN(CC)c1nc2c(c(=O)[nH]c(=O)n2C)n1CCCc1ccccc1	-15.5%	10.3µM*	-7.5%	-19.4%	-20.8	?
CC(=O)c1ccc(-c2cnc3c(NC=O)cc(-c4ccc(N5CCN(C)CC5)cc4)cn23)cc1	/	20.6µM*	25.9µM*	?	-26.8	?
CCCCN(C)CCCNC(=O)Cn1ncc2c3ccccc3n(Cc3cc(C)ccc3C)c2c1=O	/	2.91µM*	/	/	/	2.59µM*
COc1ccc(COC(=O)C2=C(C)NC(=O)CC2c2cccc(Cl)c2Cl)cc1 (stereo not drawn)	/	-5.9%	/	/	/	-16.3%
Cn1cc(S(=O)(=O)c2cccc(Cl)c2)c(=O)c2cc(F)c(N3CCN(c4ccccc4)CC3)cc21	/	-13.4%	/	/	/	4.2%
COc1ccc(/C=C/C(=O)OCC(=O)NCc2ccccc2)cc1OC	-4.7%	16.4µM*	-1.6%[9.24 µM]	?	0.0	20.6µM*
O=C(Nc1cccc(C(=O)N2CCN(c3cccc(Cl)c3)CC2)c1)c1nsc2ccccc12	/	16.4µM*	/	/	/	18.4µM*
Cc1ccn2c(=O)nc(SCC(=O)Nc3ccc4c(c3)OCCO4)nc2c1	10.4%	?	-8.7%	-15.2%	-9.0	?
COc1ccc(S(=O)(=O)c2cn(Cc3ccccc3)c3cc(F)c(F)cc3c2=O)cc1	/	?	/	/	/	14.6µM*
CCOc1ccc(CCNC(=O)c2cccc(S(=O)(=O)N3CC(C)OC(C)C3)c2)cc1OCC (stereo not drawn)	-7.8%	9.2µM*	0.7%	1.0%	10.1	?
CC(=O)C(Sc1nc(N(C)C)nc(N(C)C)n1)C(=O)Nc1ccccc1 (stereo not drawn)	-15.5%	-18.5%	-26.5%	-1.7%	25.5	16.5%
COc1cccc(C2CC(c3cccs3)=NN2C(=O)CSc2nc3c(cnn3-c3ccc(F)cc3)c(=O)[nH]2)c1OC (stereo not drawn)	?	23.1µM*	16.1%	-0.4%	-1.3	23.1µM*
Cc1nn2c(=O)cc(COC(=O)COc3ccccc3C)nc2s1	/	-0.8%	/	/	/	-7.6%
Cc1csc2nc(-c3cccc(NC(=O)c4cccc(F)c4)c3)cn12	/	18.4µM*	/	/	/	18.4µM*
COc1ccccc1C(=O)N1c2ncnn2C2(CCCCC2)[C@@H]2CCCC[C@@H]21	/	-17.9%	/	/	/	-11.9%
COc1ccc(S(N)(=O)=O)cc1C(=O)NCC(C)(C)N1CCOCC1	-1.7%	-3.6%	22.4%	17.8%	-0.9	19.0%
COc1cccc(NS(=O)(=O)c2ccc3[nH]cc(C(=O)NC(C)c4ccccc4)c(=O)c3c2)c1 (stereo not drawn)	/	-23.9%	/	/	/	?
CC(C)(C)CC(=O)Nc1nnc2n1CCS2	/	1.5%	/	/	/	-21.7%
COc1ccc(/C(N)=N/OC(=O)c2ccc(OC)c([N+](=O)[O-])c2)cc1OC	5.0%	11.6µM*	-0.9%	-3.0%	-13.4	?
COc1cc(/C=C2\C(=O)ON=C2c2ccccc2)cc(Cl)c1O	11.5%	18.4µM*	?	?	-14.8	16.4µM*
CCC(=O)N[C@@H]1c2ccccc2C2(CCN(Cc3cnc(N(C)C)s3)CC2)[C@H]1OC	/	-3.3%	/	/	/	35.5%[9.04 µM]
COCC(=O)N(C)[C@H]1C[C@H]2c3cc(N4CCN(C)CC4)ccc3CCN2C(=O)[C@H]1[C@H](C)O	/	1.9%	4.6%	5.1%	9.2	-4.7%
COc1ccc(N=C(C)C2=C(O)c3ccccc3C2=O)cc1	?	?	6.4%	-1.7%	1.4	23.1µM*
O=C(/C=C/c1cccnc1)c1cccc(O)c1	?	2.91µM*	20.6µM*	?	-2.8	2.91µM*
COc1ccc(OC)c(S(=O)(=O)NC2CC(=O)N(c3cccc(F)c3)C2)c1 (stereo not drawn)	?	?	3.0%	4.1%	0.0	-3.6%
SMILES	ELG1 DNA repair	DT40 TDP1 no CPT	HT1080NT lethal	HT1080 IDH1KD tx	IL1B secr inh	TDP1 cell CPT
O=[N+]([O-])c1cnn(-c2nc(-c3ccccc3)cc(C(F)(F)F)n2)c1	10.2%	-10.8%	13.2%	10.2%	11.3	-6.8%
COc1ccccc1-c1nnc2sc(-c3ccc(N(C)C)cc3)nn12	7.5%	0.082µM*	0.92µM*	0.517µM*	-1.2	0.0073µM*
Cc1ccc(C2=NN(CC(=O)NC(C)c3ccccc3)C(=O)CC2)cc1 (stereo not drawn)	/	-3.9%	/	/	/	-7.7%
O=C1N(Cc2cccc(Cl)c2)C[C@@H]2C[C@@H](c3cccn3-c3cccnc3)N3CCC[C@@]123	-9.6%	20.6µM*	-7.2%	-23.6%	-56.4*	?
NC(=S)N/N=C/c1ccc2cccc(OCc3ccccc3)c2n1	-12.7%	29.1µM*	-18.2%	-9.5%	-7.4	?
CN(c1ccc(Cl)cc1)S(=O)(=O)c1nnc(NC(=O)C(C)(C)C)s1	-12.6%	2.1%	1.8%	9.9%	-5.3	-17.8%
CCOC(=O)CC1C(=O)NCCN1C(=O)c1ccc(Cl)cc1 (stereo not drawn)	-0.3%	-15.5%	1.7%	-1.6%	-3.9	3.1%
COc1ccc(CNCc2ccc3ccccc3c2)c(OC)c1	-22.6%	16.4µM*	-18.2%	-9.9%	-68.1*	16.4µM*
CS(=O)(=O)c1ccc(Cl)c(NC(=O)c2ccc(-n3cncn3)c([N+](=O)[O-])c2)c1	/	-8.2%	-4.4%	-1.8%	-3.6	-17.5%
CCOC(=O)c1c(-c2ccc(C)o2)csc1NC(=O)CSc1nnc(C)s1	?	?	?	?	-16.1	?
CCOC(=O)c1[nH]c(C)c(C(=O)OCC(=O)N(C)C2CCS(=O)(=O)C2)c1C (stereo not drawn)	2.3%	6.3%	0.1%	5.0%	12.6	9.6%
